For 40 compounds, Potency results are on record in PubChem BioAssay (NCATS).

Structures are written as SMILES. Inconclusive results are not listed. Where a call stands in place of a potency, no number is given. The source made the active and inactive calls. The call rests on the fitted dose curve; in most records, active means well fitted cell-killing curve with a large enough effect; inconclusive means small, poorly fitted or top-dose-only effect, or effect the other way; inactive means no such curve, though single readings can be large or run the other way.
Potency means the concentration at half of the fitted maximal effect.

The assay is described as follows: qHTS assay to identify small molecule inhibitors of chordoma cells - UCH-1 (AID 1259355). Further: nearly all actives have a fitted effect of over 55% in size. The conditions noted are these: UCH-1 chordoma viability, CellTiter-Glo, 48 h, combination, with auranofin plus four topoisomerase inhibitors; series mostly up to 46.1 µM. The text has this:
NIH Chemical Genomics Center [NCGC]
Chordoma is a rare and slow growing tumor that can occur anywhere along the spine, from the base of the skull to the tailbone. Current treatment options for chordoma is surgery and radiation therapy for those who are not candidates for surgery. But chordomas tend to return in the same location or surrounding areas of the original tumor after surgery and/or radiation. Chemotherapy can slow down the progression of the tumor. As chordoma is slow growing, the general cytotoxic agents that kill fast growing cells are ineffective, and some patients have been reported to respond to molecularly targeted drugs.
NCATS Pharmaceutical Collection (NPC) containing approximately 3000 clinically approved and investigational drugs were used to screen at 15 concentrations in a chordoma cell lines, UCH-1, to identify small molecule compounds that can inhibit chordoma cell growth.
NCGC Assay Protocol Summary:
Human chordoma cell line UCH-1 was dispensed at 800 per well in 4uL of culture medium into white solid bottom 1536-well plates (Corning Life Sciences, Corning, NY) using a Multidrop Combi (Thermo Scientific, Waltham, MA) dispenser. The assay plates were incubated at 37 C and 5% CO2 for an overnight, and then 23nL of compounds dissolved in DMSO and positive control were transferred using a Pintool station (Wako, San Diego, CA). Compound treatment was followed by the addition of 1uL of the combination compounds (1uM Auranofin, 500nM each of Camptothecin, Doxorubicin, Rubitecan, and Topotecan) and assay medium to each well of the assay plates using Flying Reagent Dispenser (FRD, Aurora Discovery, San Diego, CA). The assay plates were incubated at 37 C and 5% CO2 for 48hr. Then 5uL of CellTiter-Glo reagent (Promega Corporation, Madison, WI) was added to each well of the assay plates using FRD. After 30min incubation at room temperature, the luminescence signal was quantified using a ViewLux plate reader (PerkinElmer, Shelton, CT).
Background: In qHTS, concentration-response curves come from the screen itself.
With `C[C@]12CC[C@@H]3c4ccc(O)cc4CC[C@H]3[C@@H]1CC[C@@H]2O`, the Potency entry is “inactive”.
With `COc1cc(-c2ccc(=O)[nH]n2)ccc1OC(F)F`, the Potency result was “inactive”.
As to `c1ccc(OCc2ccc(CCCN3CCOCC3)cc2)cc1`, the Potency entry is “inactive”.
Consider `CCCCOc1cc(C(=O)NCCN(CC)CC)c2ccccc2n1`, for which the Potency entry was “inactive”.
As to `O=C(O)c1cc2cc(Cc3cccnc3)ccc2o1`, the Potency entry was “inactive”.
Regarding `CC(=O)Oc1ccc(C(=C2CCCCC2)c2ccc(OC(C)=O)cc2)cc1`, the Potency entry is “inactive”.
`c1ccc(CNCCNCc2ccccc2)cc1`: the Potency result was “inactive”.
Regarding `Cc1ccnc(NS(=O)(=O)c2ccc(N)cc2)n1`, the Potency result was “inactive”.
`Nc1ccc(C(=O)O)cc1`: the Potency entry is “inactive”.
Take `CCC(NC(C)C)C(O)c1ccc(O)c(O)c1` (stereo not given): the Potency result was “inactive”.
Take `Oc1ccc(Cl)c2cccnc12`: the Potency entry is “inactive”.
With `O=C(CCCN1CCC(O)(c2ccc(Br)cc2)CC1)c1ccc(F)cc1`, the Potency entry is “inactive”.
For the compound `OC[C@@H](O)[C@@H](O[C@@H]1O[C@H](CO)[C@H](O)[C@H](O)[C@H]1O)[C@H](O)[C@@H](O)CO`, the Potency result was “inactive”.
In the case of `O=C(Nc1ccc(Cl)c(Cl)c1)C1CC1`, the Potency result is “inactive”.
`NCCC(O)(P(=O)(O)O)P(=O)(O)O`: the Potency result is “inactive”.
On to `C[C@]12CCC(=O)C=C1[C@@H]1C[C@@H]1[C@H]1[C@@H]3[C@@H]4C[C@@H]4[C@@]4(CCC(=O)O4)[C@@]3(C)CC[C@@H]12`, for which the Potency entry is “inactive”.
Turning to `CCOC(=O)COc1ccc2c(C)c(CCN(CC)CC)c(=O)oc2c1Cl`, the Potency entry is “inactive”.
As to `CC1=C(C(=O)O)N2C(=O)[C@@H](NC(=O)[C@H](N)c3ccc(O)cc3)[C@H]2SC1`, the Potency entry was “inactive”.
On to `CN(C)CC/C=C1/c2ccccc2COc2ccc(CC(=O)O)cc21`, for which the Potency result is “inactive”.
For the compound `O=C(Nc1ccc(Oc2ccc(Cl)cc2)c(Cl)c1)c1cc(I)cc(I)c1O`, the Potency result was “inactive”.
In the case of `CCCC(=O)Nc1ccc(OCC(O)CNC(C)C)c(C(C)=O)c1` (stereo not given), the Potency entry is “inactive”.
With `CCCSS/C(CCO)=C(\C)N(C=O)Cc1cnc(C)nc1N` the entry was “inactive”.
On to `CN1C(CCl)Nc2cc(Cl)c(S(N)(=O)=O)cc2S1(=O)=O` (stereo not given), for which the Potency entry was “inactive”.
Take `CC(=O)N/N=C/c1ccc([N+](=O)[O-])o1`: the Potency result was “inactive”.
In the case of `COc1cc(C=C2CCC/C(=C\c3ccc(O)c(OC)c3)C2=O)ccc1O`, the Potency is 31.6 µM (active).
Take `CCN1CCCC1=O`: the Potency result is “inactive”.
For `C[C@@H](CN(C)C)CN1c2ccccc2Sc2ccccc21`, the Potency result was “inactive”.
With `CCCCCCCCCCCCCCCC[N+](C)(C)CC` the entry was “inactive”; with `C[C@]12C=CC(=O)C=C1CC[C@@H]1[C@@H]2[C@@H](O)C[C@@]2(C)[C@H]1CC[C@]2(O)C(=O)CO`, “inactive”.
As for `Cc1c(C(N)=O)cc([N+](=O)[O-])cc1[N+](=O)[O-]`, the Potency result was “inactive”.
Regarding `COc1cc(C(=S)N2CCOCC2)cc(OC)c1OC`, the Potency entry is “inactive”.
For `O=S1(=O)c2cccc3cccc(c23)N1CCCN1CCN(c2ccc(F)cc2)CC1` the value was “inactive”; for `CC(=O)c1ccc2c(c1)N(CCCN1CCC(CCO)CC1)c1ccccc1S2`, “inactive”.
Turning to `CCN1CCN(c2cc3c(cc2F)c(=O)c(C(=O)O)cn3C2CC2)CC1`, the Potency entry is “inactive”.
Regarding `CC[C@@H](CO)NCCN[C@@H](CC)CO`, the Potency entry was “inactive”.
Turning to `COc1cccc2c1C(=O)c1c(O)c3c(c(O)c1C2=O)C[C@@](O)(C(C)=O)C[C@@H]3O[C@H]1C[C@H](N)[C@H](O)[C@H](C)O1`, the Potency is 1.78 µM (active).
Regarding `O=C1OC(c2ccc(O)cc2)(c2ccc(O)cc2)c2ccccc21`, the Potency entry is “inactive”.
Regarding `CC(=O)Nc1c(I)cc(I)c(C(=O)O)c1I`, the Potency result is “inactive”.
For the compound `CN1CCC(=C2c3ccccc3Sc3ccccc32)CC1`, the Potency result was “inactive”.
For the compound `CCN(CC)CCOC(=O)C(c1ccccc1)C1CCCCC1` (stereo not given), the Potency entry is “inactive”.
